Assay results from PubChem BioAssay (Tox21).
Results filed as inconclusive are left out. Activity calls are given as the source filed them. The call rests on the fitted dose curve; in most records, active means well fitted activation curve with a large enough effect in the repeat runs; inconclusive means weak or mixed curves; inactive means flat fitted curve, though single readings scatter.
On the % scale 0 is the no-effect control and ±100 the full control effect; potency means the concentration at half of the fitted maximal effect.

Test: A CellTox Green Cytotoxicity Assay to monitor cytotoxicity in HEK293 cells - 16 hour (AID 1224888); further: nearly all actives have a fitted effect of over 35% in size
Conditions: CellTox Green fluorescence; series mostly up to 76.8 µM; activity change: at the top concentration
Description: National Center for Advancing Translational Sciences [NCATS]
NIH Chemical Genomics Center [NCGC]
U.S. Environmental Protection Agency [EPA]
National Institutes of Environmental Health Sciences [NIEHS]
National Toxicology Program [NTP]
Cell-based models are critical for drug discovery. Determining the natural cytotoxic effects resulting from test compounds is an essential research activity. A CellTox Green Cytotoxicity Assay to monitor cytotoxicity in real time of continues cell culture during 40 hours of the compound treatment was used to screen Tox21 10K library compounds in Hek293 cells. CellTox Green Cytotoxicity Assay is a nonlytic, homogeneous, biofluorescent method to measure cytotoxicity in cell culture after experimental manipulation. The assay system uses a proprietary asymmetric cyanine dye that is excluded from viable cells but preferentially stains the dead cell's DNA. […] Viable cells produce no appreciable increases in fluorescence. Therefore, the fluorescence signal produced by the binding interaction with dead cell DNA is proportional to cytotoxicity.
The mixture of Hek293 cell suspension and reagents were dispensed at 600cells/6 ul/well in 1536-well tissue culture treated black solid bottom plates using a Multidrop dispenser. After the assay plates were incubated at a 37 C/5% CO2 incubator for 5 hours, 23 nL of compounds dissolved in DMSO, positive and negative controls was transferred to the assay plate by a pintool work station. The plates were incubated at 37 C for 40 hours. The fluorescence intensity were measured at 0h, 8h, 16h, 24h, 32h and 40h time points using ViewLux plate reader during compound treatment.
With NCC1CCC(C(=O)Oc2ccc(CCC(=O)O)cc2)CC1 (stereo not given) the “activity change” value was 1.04% [at 35.3 µM, stronger effect = higher value] (inactive).
With CC(C)(C)OC=O the “activity change” value was 6.83% (inactive).
For COc1ccc(Cl)cc1C, the “activity change” value was -6.83% (inactive).
In the case of CCCC(=O)OC, the “activity change” value is reported as -8.63% (inactive).
In the case of CCCCCC(CC)OC(=O)CCCOc1ccc(Cl)cc1Cl (stereo not given), the “activity change” value is reported as -13.9% (inactive).
With CCCCN(CCCC)CCCCCCN(CCCC)CCCC the “activity change” value was -4.42% (inactive).
For CCOC(=O)CN1CCCC1=O, the “activity change” value was -11.8% [at 35.3 µM, stronger effect = higher value] (inactive).
In the case of O=C(O)COc1ccc2ccccc2c1, the “activity change” value is reported as -0.703% (inactive).
With CCCCN=C(N)N=C(N)N the “activity change” value was -10.6% [at 35.3 µM, stronger effect = higher value] (inactive).
With COc1cc(OC)cc(OC)c1 the “activity change” value was 0.733% [at 35.3 µM, stronger effect = higher value] (inactive).
With O=C(c1ccccc1)c1cccc(O)c1 the “activity change” value was 17.9% (inactive).
With Cc1nnc(C(=O)NC(C)(C)c2nc(C(=O)NCc3ccc(F)cc3)c(O)c(=O)n2C)o1 the “activity change” value was 19.8% [at 35.3 µM, stronger effect = higher value] (inactive).
For CCCCCCCCC1CO1 (stereo not given), the “activity change” value was -2.69% (inactive).
With CCCC(C)C(O)CC (stereo not given) the “activity change” value was 2.17% (inactive).
With COc1cnc(NS(=O)(=O)c2ccc(N)cc2)nc1 the “activity change” value was 14.3% [at 35.3 µM, stronger effect = higher value] (inactive).
With C/C=C/C(=O)CCCC the “activity change” value was -1.57% (inactive).
For CCCCc1ccc(Cl)cc1, the “activity change” value was -13.5% (inactive).
With COC(=O)/C=C(\C)CCC=C(C)C the “activity change” value was -2.12% (inactive).
With CCCCCCC(=O)c1ccccc1 the “activity change” value was 8.06% (inactive).
In the case of O=C(OOC(=O)c1ccccc1)c1ccccc1, the “activity change” value is reported as 18.9% [at 35.3 µM, stronger effect = higher value] (inactive).
With CCCc1ncc(C(=O)O)s1 the “activity change” value was -5.83% [at 35.3 µM, stronger effect = higher value] (inactive).
With O=Cc1ccc(C(=O)O)cc1 the “activity change” value was -12.1% (inactive).
In the case of Nc1cc(S(=O)(=O)O)ccc1O, the “activity change” value is reported as 13.4% (inactive).
With CNC(=O)c1c(I)c(NC(C)=O)c(I)c(C(=O)O)c1I the “activity change” value was -1.07% [at 35.3 µM, stronger effect = higher value] (inactive).
For Cc1cc(C)c(C)c(C)c1, the “activity change” value was -4.56% (inactive).
In the case of CC[N+](C)(CC)CC, the “activity change” value is reported as 2.01% (inactive).
For C=CC(=O)OCCOCCOCC, the “activity change” value was -0.0763% (inactive).
In the case of CCc1ncc(C)[nH]1, the “activity change” value is reported as -1.96% (inactive).
In the case of C=COCCCCO, the “activity change” value is reported as -9.29% (inactive).
With CC[C@@]1(c2ccccc2)NC(=O)N(C)C1=O the “activity change” value was -0.358% [at 35.3 µM, stronger effect = higher value] (inactive).
With CCN1CCN(C(=O)N[C@@H](C(=O)N[C@@H]2C(=O)N3C(C(=O)O)=C(CSc4nnnn4C)CS[C@H]23)c2ccc(O)cc2)C(=O)C1=O the “activity change” value was 14.1% [at 35.3 µM, stronger effect = higher value] (inactive).
For Nc1ccc(C(=O)NCC(=O)O)cc1, the “activity change” value was -12.6% [at 35.3 µM, stronger effect = higher value] (inactive).
For Cc1cc(C)c(N)c(Cl)c1, the “activity change” value was -4.12% (inactive).
With CC(C)C(=O)Nc1cccc(C2CN3CCSC3=N2)c1 (stereo not given) the “activity change” value was -5.18% [at 35.3 µM, stronger effect = higher value] (inactive).
With NC[C@H]1O[C@H](O[C@H]2[C@H](O)[C@@H](O[C@H]3O[C@H](CO)[C@@H](O)[C@H](N)[C@H]3O)[C@H](N)C[C@@H]2N)[C@H](N)[C@@H](O)[C@@H]1O the activity change was 2% [at 15.8 µM, stronger effect = higher value] (inactive).
In the case of C=C(C)C(=O)OCCCC, the “activity change” value is reported as -7.41% (inactive).
In the case of COC(=O)N/N=C/c1c[n+]([O-])c2ccccc2[n+]1[O-], the Potency is reported as 21.3 µM (active).
With CCC(C)c1nccnc1OC (stereo not given) the “activity change” value was 0.665% (inactive).
With O=C(O)CCCCCCCCCC(=O)O the “activity change” value was -10.9% (inactive).
With CC(C)(C)C(=O)CCc1ccc(Cl)cc1 the “activity change” value was 8.89% (inactive).
